Bioassay records from PubChem.
LmPK inhibitor: inhibitors of Leishmania mexicana pyruvate kinase; AID 1721; 0.37% of 290,000 active; Q27686; purified LmPK, Kinase-Glo ATP luminescence, 1 h; Potency, µM (top dose mostly 57.5 µM), for the others: at the highest dose activity change, negative = inhibition, most hits filed as inhibitors
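0.1 nM LmPK, 0.5 mM PEP, 0.1 mM ADP; 50 mM imidazole pH 7.2, 7 mM MgCl2, 50 mM KCl; 1 h RT. Kinase-Glo luminescence readout, normalized to no-enzyme (full inhibition) and uninhibited wells.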
TbPYK inhibitor: T. brucei pyruvate kinase inhibition. Q57TT1. TbPYK enzyme, Kinase-Glo Plus ATP luminescence, 45 min. Potency, µM (highest dose often 76.8 µM), without a hit: at the highest dose activity, negative = inhibition, usual class: inhibitors. 0.12% of 410,000 active. AID 624173; also: nearly all actives have a fitted effect of over 50% in size
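T. brucei PYK with substrate was exposed to pin-transferred compounds across a concentration series, then started with 130 uM ADP (final). After 45 min at room temperature, Kinase-Glo Plus luminescence was read, normalized and curve-fitted.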
Giardia FBPA inh-1: Giardia lamblia aldolase inhibition; purified Giardia FBPA; Potency, µM (top dose mostly 59.6 µM), inactives show at the highest dose activity, negative = inhibition, actives largely listed as inhibitors; 0.71% of 290,000 active; AID 2451; also: nearly all actives have a fitted effect of over 55% in size
Target sequence (A8B2U2 whole entry, looked up): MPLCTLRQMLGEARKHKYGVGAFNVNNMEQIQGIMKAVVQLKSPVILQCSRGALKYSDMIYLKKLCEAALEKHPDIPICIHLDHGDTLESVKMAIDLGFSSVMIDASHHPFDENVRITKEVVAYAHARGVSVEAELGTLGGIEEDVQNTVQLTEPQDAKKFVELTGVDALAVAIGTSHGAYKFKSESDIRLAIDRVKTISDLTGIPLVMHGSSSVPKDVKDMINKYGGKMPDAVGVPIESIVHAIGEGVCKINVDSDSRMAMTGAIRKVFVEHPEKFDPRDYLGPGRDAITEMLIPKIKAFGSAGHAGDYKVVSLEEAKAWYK
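40 nM FBPA preincubated 10 min at RT with compound (up to 57.5 uM final), then substrate plus GAPDH/TPI/NAD/arsenate coupling and diaphorase/resazurin added. Fluorescence read after 20 min at RT, 525/598 nm.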
RE007 growth inh: less growth of the S. pombe RE007 Vpr strain | 0.21% of 360,000 active | S. pombe RE007 Vpr strain, BacTiter-Glo ATP luminescence, 24 h | Potency, µM (doses to about 92.2 µM), for the others: top-dose activity change, negative = less growth, usual class: inhibitors; active = well fitted falling curve with a large enough effect; inconclusive = small, poorly fitted or top-dose-only effect; inactive = no such curve, though single readings can be large or run the other way; also: nearly all actives have a fitted effect of over 50% in size
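Fission yeast RE007 carrying one integrated HIV-1 vpr copy, seeded at OD 0.01 in PMG+AL medium with 23 nL pinned compound. Grown 24 h at 30 degrees; viability read by BacTiter-Glo luminescence after 5 min.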
Giardia growth: inhibitors of Giardia lamblia growth; shares compounds with Giardia FBPA inh-1; Giardia lamblia trophozoite growth inhibition; Potency, µM (highest dose often 57.5 µM), for inactives: at the highest dose activity change, negative = inhibition, most hits filed as inhibitors; 5% of 1,500 active; AID 2785;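 also: trophozoites exposed to compound for 48 h at 37 °C; nearly all actives have a fitted effect of over 70% in size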
Mammal cell tox: mammalian cytotoxicity of Giardia aldolase inhibitor hits; 4% of 1,500 active; shares compounds with Giardia FBPA inh-1; mammalian cell viability counter-screen, qHTS; Potency, µM (highest dose often 57.5 µM), for the others: top-dose viability change, negative = toxicity, usual class: inhibitors; AID 2786;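 also: Chinese hamster ovary cells used as mammalian cytotoxicity surrogate; viability measured as cellular ATP by luminescence; compound exposure lasted 48 h before reading; nearly all actives have a fitted effect of over 60% in size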
Giardia FBPA inh-2: confirmation of Giardia fructose-bisphosphate aldolase inhibitors. purified Giardia aldolase enzyme activity, qHTS. 5% of 1,500 active. Potency, µM (top dose mostly 57.5 µM), for inactives: at the top dose activity change, negative = inhibition, hits mostly inhibitors. shares compounds with Giardia FBPA inh-1. AID 2787; also: nearly all actives have a fitted effect of over 45% in size
Rabbit aldolase: rabbit FBP aldolase inhibition by Giardia aldolase hits; shares compounds with Giardia FBPA inh-1; Rabbit muscle FBPA enzyme inhibition, selectivity counter-screen; 4% of 1,500 active; AID 2794; Potency, µM (doses to about 57.5 µM), inactives show top-dose activity, negative = inhibition, most hits filed as inhibitors; also: nearly all actives have a fitted effect of over 60% in size
GAPDH coupling: counter-screen for Giardia aldolase inhibitors: GAPDH coupling enzyme. GAPDH coupling enzyme counterscreen, biochemical, qHTS. Potency, µM (doses to about 57.5 µM), for inactives: at the top dose activity change, negative = inhibition, most hits filed as inhibitors. 6% of 1,500 active. shares compounds with Giardia FBPA inh-1; also: nearly all actives have a fitted effect of over 55% in size
An asterisk follows results filed as active; [ ] = dose if it differs, or a comment. Rows were chosen to be rich in hits. Some 0.95% of all compounds tested hit in one or more screens of this group. Unless noted, calls follow the shape of the dose curve; as a rule, active = well fitted curve in the direction sought with a large enough effect; inconclusive = small, poorly fitted or top-dose-only effect, or another doubt; inactive = no such curve, though single readings can be large; an effect the other way counts as inactive or inconclusive. % is scaled to controls: 0 for no effect and ±100 for the full control effect; potency is read from the fitted curve at half-maximal effect.

O=C(NC(=S)Nc1ccc(CN2CCOCC2)cc1)c1cccc(F)c1 was read as LmPK inhibitor -2%, TbPYK inhibitor -2%, Giardia FBPA inh-1 11µM*, RE007 growth inh -13%, Giardia growth -11%, Mammal cell tox 7%, Giardia FBPA inh-2 -4%, Rabbit aldolase 9% and GAPDH coupling 7%.
Screening Cc1ccc(/C=C2\SC(=S)N(NS(=O)(=O)c3ccc(C)cc3)C2=O)cc1 returned LmPK inhibitor -3%, TbPYK inhibitor -2%, Giardia FBPA inh-1 25µM*, RE007 growth inh 13%, Giardia growth 24%, Mammal cell tox -8%, Giardia FBPA inh-2 16%, Rabbit aldolase 8% and GAPDH coupling 17%.
`CCCNC(=O)OC[C@@H]1O[C@H](CCO/N=C(\C)CCN2CCCc3nc(C)c(C)cc32)C=C[C@@H]1Oc1ccc(OC)cc1` gave Giardia FBPA inh-1 4%[12.9 µM].
Screening COc1ccccc1CN1CCN(Cc2ccco2)CC1 returned LmPK inhibitor -3%, TbPYK inhibitor -1%, Giardia FBPA inh-1 16µM*, RE007 growth inh -7%, Giardia growth -6%[10.4 µM], Mammal cell tox 0%, Giardia FBPA inh-2 4%, Rabbit aldolase 3% and GAPDH coupling 8%.
Screening CCOc1ccc(N=Nc2c(C)[nH]n(-c3ccccc3)c2=O)cc1 returned LmPK inhibitor 9%, TbPYK inhibitor -3%, Giardia FBPA inh-1 7.9µM*, RE007 growth inh 14%, Giardia growth -5%, Mammal cell tox 1%, Giardia FBPA inh-2 1%, Rabbit aldolase 4% and GAPDH coupling 8%.
For CC12C=C(/C=C/C=C/c3ccccc3)C(C)(C1)C(/C=C/c1ccccc1)CC2=O (stereo unspecified) the results were Giardia FBPA inh-1 -3%[12.9 µM].
For S=C(NCc1ccccc1)Nc1nccs1 the results were LmPK inhibitor -1%, TbPYK inhibitor -16%, Giardia FBPA inh-1 13µM*, RE007 growth inh -8%, Giardia growth -18%, Mammal cell tox -23%, Giardia FBPA inh-2 1%, Rabbit aldolase 12% and GAPDH coupling -18%.
CCOC(=O)Cc1csc(NC(=S)NC(=O)c2cccc([N+](=O)[O-])c2)n1 was read as LmPK inhibitor 1%, TbPYK inhibitor -3%, Giardia FBPA inh-1 4.5µM*, RE007 growth inh 4%, Giardia growth inconclusive, Mammal cell tox 4%, Giardia FBPA inh-2 12%, Rabbit aldolase 4% and GAPDH coupling 11%.
For O=C(O/N=C1/CCCc2occc21)c1ccc(Cl)cc1Cl the results were LmPK inhibitor -9%, TbPYK inhibitor -10%, Giardia FBPA inh-1 -8% and RE007 growth inh -3%.
For O=[N+]([O-])c1ccc(Sc2cccc[n+]2[O-])c2nonc12 the results were LmPK inhibitor inconclusive, TbPYK inhibitor 18µM*, Giardia FBPA inh-1 0.35µM*, RE007 growth inh 10µM*, Giardia growth 2µM*, Mammal cell tox 2.2µM*, Giardia FBPA inh-2 6.3µM*, Rabbit aldolase 16µM* and GAPDH coupling 6.3µM*.
NC(N)=NCCC[C@H](NC(=O)c1ccccc1)C(=O)Nc1ccc([N+](=O)[O-])cc1 was read as Giardia FBPA inh-1 0%.
